The source of these data is PubChem BioAssay.

Test [1] is described as follows: compound effects on lung adenocarcinoma cell viability – A549, calcein-AM fluorescence, 48 h, basal, profiling panel (AID 1162). The following applies: higher = more signal.
The nature of test [2]: compound effects on differentiated 3T3-L1 adipocyte viability – cell-based, 3T3-L1 adipocytes, calcein-AM fluorescence, 48 h, basal, profiling panel (AID 1163). The following applies: 3T3-L1 adipocytes viability, higher = more signal.
The nature of test [3]: compound effects on hepatocellular carcinoma cell viability – HepG2, calcein-AM fluorescence, 48 h, basal, profiling panel (AID 1164). The following applies: higher = more signal.
Test [4] can be described thus: compound effects on multiple myeloma cell viability – MM1S, calcein-AM fluorescence, 48 h, basal, profiling panel (AID 1165). Conditions: higher = more signal.
The nature of test [5]: calcein-AM signal in unstimulated myeloma cells – cell-based, calcein-AM fluorescence, 48 h, PK04 Diversity Set, profiling panel (AID 1166).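 Also: cells grown under basal conditions without added stimulus.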 The following applies: RPMI8226 myeloma viability, higher = more signal.
A short description of test [6]: JC-1 mitochondrial signal, unstimulated HepG2 cells – cell-based, JC-1 fluorescence, 24 h, 100 nL compound, profiling panel (AID 1167). Conditions: HepG2 mitochondrial potential, higher = more signal.
Test [7] in a line: JC-1 mitochondrial signal, unstimulated adipocytes – cell-based, JC-1 fluorescence, 3T3-L1 adipocytes, 24 h, 100 nL compound, profiling panel (AID 1168). Conditions: JC-1 mitochondrial fluorescence, higher = more signal, called active from +8 up or from −8 down.
Test [8] is described as follows: JC-1 mitochondrial signal, unstimulated myeloma cells – cell-based, JC-1 fluorescence, RPMI8226, 24 h, 100 nL compound, profiling panel (AID 1169). Conditions: JC-1 mitochondrial potential fluorescence, higher = more signal.
Test [9] is described as follows: JC-1 mitochondrial signal, unstimulated MM1S myeloma – cell-based, JC-1 fluorescence, 24 h, 100 nL compound, profiling panel (AID 1170). Conditions: MM1S mitochondrial potential, higher = more signal.
Test [10] is described as follows: resazurin metabolic signal in A549 cells – cell-based, resazurin fluorescence, 24 h, PK04 Diversity Set, profiling panel (AID 1171). The following applies: A549 viability, higher = more signal, called active from +8 up or from −8 down. On the technique in general: The colour change of resazurin is a common sign of viable cells or microbes.

SMILES strings stand for the structures. Calls of active or inactive are those of the source.
Also: test concentration not given here.

Consider `CCOC(=O)NN=C1C[C@@H](O)[C@@H](O)[C@@H]2[C@@H]3C(=O)N(C(C)(C)C)C(=O)[C@@H]3CC[C@@H]12`, for which the z-score was -0.571 in [1]; -0.0947 in test [2]; -0.394 in test [3]; 0.0284 in test [4]; -0.0464 in [5]; -0.79 in test [6]. The z-score is -0.911 (inactive) in test [7], 0.329 in [8], 0.243 in test [9] and -0.452 (inactive) in test [10].

In the case of `CN(C)CCCNC(=O)[C@@H]1c2ccccc2C(=O)N(Cc2cc(F)cc(C(F)(F)F)c2)[C@H]1c1ccc(CO)cc1`, the z-score in test [1] was -0.276; in test [2] it was 0.239; in test [3] it was -0.318; in test [4], 0.137; in test [5], 0.606; in [6], 1.3. The z-score was -0.557 (inactive) in test [7], 0.735 in test [8], -0.195 in test [9] and 0.0923 (inactive) in test [10].

Take `CCOC(=O)C[C@H]1[C@H](OC(=O)c2ccc(C(=O)c3ccccc3)cc2)[C@@H](NC(=O)c2ccc(-c3ccccc3)cc2)c2cc(OCCCO)ccc2N1C(=O)c1ccc2ccccc2n1`: the z-score is 1.03 in test [1]; 1.44 in test [2]; 1.35 in test [3]; 0.598 in test [4]; 1.08 in [5]; 1.92 in test [6]. Besides, the z-score is 1.98 (inactive) in test [7], 0.611 in test [8], -1.18 in test [9] and 0.336 (inactive) in test [10].

Take `CCCCCCc1nc(CCCc2cc3c(c(CCCCCC)n2)[Si](C(C)C)(C(C)C)O[C@H]3c2ccccc2)cc2c1[Si](C(C)C)(C(C)C)O[C@H]2c1ccccc1`: the z-score in test [1] was 1.4; in test [2], -0.352; in [3], -0.17; in test [4] it was -0.374; in test [5] it was -0.966; in test [6], 0.903. For the same molecule, the z-score was 0.774 (inactive) in [7], -0.308 in test [8], 0.396 in test [9] and 1.09 (inactive) in test [10].

Regarding `CN(C)C(=O)[C@@]1(Cc2ccccc2)N=C(c2ccc(OCCCO)cc2)O[C@H]1c1ccccc1CN=[N+]=[N-]`, the z-score in [1] is -0.309; in test [2], -0.562; in test [3], -0.903; in test [4], -0.74; in test [5], -2.6; in [6], -0.12. In addition, the z-score in [7] was -0.775 (inactive); in test [8], -0.913; in test [9], -0.589; in [10] it was -0.348 (inactive).

With `O=C1c2ccccc2[C@@]2(Cc3ccccc3N(C3CC3)C2=O)[C@H](c2ccc(CO)cc2)N1Cc1ccccc1C(F)(F)F`, the z-score was 0.238 in [1]; 0.4 in test [2]; -0.772 in test [3]; 0.306 in [4]; -0.522 in test [5]; 1.13 in test [6]. For the same molecule, the z-score in test [7] is -0.474 (inactive); in test [8], 0.84; in test [9] it was -1.56; in test [10] it was 0.164 (inactive).

`CCOC(=O)CCN1C(=O)[C@H]2[C@H]3[C@H](O)[C@H](O)CC(=NOC[C@@H](O)COCc4ccco4)[C@H]3CC[C@H]2C1=O`: the z-score in test [1] is -1.43; in test [2] it was 0.8; in [3], -0.524; in test [4] it was -2.09; in test [5], -2.29; in test [6] it was -0.803. In addition, the z-score is -0.433 (inactive) in [7], -0.126 in test [8], -0.612 in test [9] and -0.383 (inactive) in [10].

For `COc1ccc([Si](C)(C)[C@H]2[C@H](CCO)O[C@@]3(C(=O)N(Cc4cccc(NC(=O)[C@H](C)O)c4)c4ccccc43)[C@@H]2C)cc1`, the z-score in [1] is -2.82; in test [2], -0.401; in test [3], -4.52; in test [4], -2.63; in test [5] it was -4.36; in [6], -2.89. The z-score in test [7] is 1.46 (inactive); in [8] it was -1.02; in [9], -2.35; in [10], -4.28 (inactive).

`CN1C(=O)C2C=CC(C(O)c3ccc(I)cc3)N(NC(=O)OC(C)(C)C)C2C1=O` (stereo not given): the z-score in test [1] was -0.872; in test [2], -0.692; in test [3] it was -1.28; in [4], -0.0342; in test [5] it was -0.297; in test [6], -1.56. Besides, the z-score is -0.474 (inactive) in test [7], -0.698 in [8], 0.804 in test [9] and -0.312 (inactive) in test [10].

For `COc1ccc(-c2ccc3c(n2)CCCN3CC(O)CN2CCCc3nc(C)c(C)cc32)cc1` (stereo not given), the z-score is -0.389 in [1]; -0.943 in test [2]; 0.151 in [3]; 0.676 in test [4]; -0.158 in test [5]; 1.58 in test [6]. Also, the z-score is -0.205 (inactive) in [7], -0.108 in test [8], -0.975 in [9] and -0.542 (inactive) in test [10].

With `CCOC(=O)CCN1C(=O)[C@H]2[C@H]3[C@H](O)C=CC(=O)[C@@H]3CC[C@H]2C1=O`, the z-score was 0.0872 in test [1]; 0.0636 in [2]; 0.338 in test [3]; -0.921 in test [4]; 0.586 in [5]; 0.0469 in test [6]. The z-score in test [7] is 0.53 (inactive); in [8], 0.203; in test [9], 0.176; in test [10], 0.289 (inactive).
